Source: PubChem BioAssay (National Center for Advancing Translational Sciences (NCATS))
Sm TGR block: qHTS Assay for the Inhibitors of Schistosoma Mansoni Peroxiredoxins; Schistosoma mansoni thioredoxin glutathione reductase (TGR), Q962Y6; purified TGR, DTNB reduction, TNB absorbance 405 nm; Potency, µM (highest dose often 114 µM), usual class: inhibitors; 360,000 tested, 3% active; AID 485364, 2010; further: nearly all actives have a fitted effect of over 60% in size
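Kinetic colorimetric format: TGR-catalysed, NADPH-driven DTNB reduction monitored via TNB absorbance. Enzyme dispensed at 20 nM; compound exposure 15 min at room temperature before reaction start.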
HCV inhibitor: qHTS Assay for Inhibitors of Hepatitis C Virus (HCV). Huh7.5.1 HCVcc-Cre infection, luciferase reporter, 44 h. Potency, µM (titrated, usually from 41.8 µM), actives largely listed as inhibitors. 340,000 tested, 3.4% active
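Cells seeded at 1,000/well and cultured 4 h, then compounds added followed by HCVcc-Cre virus (~0.5 moi). After 44 h further culture, luciferase substrate was added, plates held 15 min at room temperature, and luminescence read for 15 sec.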
SARS PLP yeast: qHTS of Yeast-based Assay for SARS-CoV PLP | S. cerevisiae expressing SARS-CoV PLpro, growth rescue | Potency, µM (titrated, usually from 32.9 µM), usual class: activators | 330,000 tested, 0.19% active | AID 485353, 2010; calls by dose curve; further: nearly all actives have a fitted effect of over 55% in size
HCMV antiviral: qHTS Assay for inhibitors of the human cytomegalovirus (HCMV). HFF cells, HCMV-luciferase reporter, 72 h; active compounds read low. activity change, negative = inhibition, % at 57.5 µM. 410,000 tested, 4.5% active. AID 1259415, 2018; in the data active means activity change below about -60%; inconclusive means no clear call, values can overlap the other calls; inactive means above about -39%
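Steps: HFFs plated, 16 h 37C; compounds added; HCMV-luciferase added to MOI 1 PFU/cell; 72 h 37C; OneGlo reagent, 5 min room temperature; luminescence read, normalized to controls.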
Pf growth 96h: Primary qHTS for delayed death inhibitors of the malarial parasite plastid, 96 hour incubation; P. falciparum luciferase reporter growth, 96 h; Potency, µM (highest dose often 28.7 µM), usual class: inhibitors; 320,000 tested, 6.9% active; AID 504834, 2011
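Plates of compound plus infected erythrocytes (2% hematocrit, 0.05% parasitemia final) incubate 96 hours, 37 C, 5% CO2. Detection reagent added; reduced luminescence from the parasites' luciferase reporter flags inhibition.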
Pf growth 48h: Primary qHTS for delayed death inhibitors of the malarial parasite plastid, 48 hour incubation; P. falciparum luciferase growth in erythrocytes, 48 h; Potency, µM (series often up to 28.7 µM), usual class: inhibitors; 310,000 tested, 5.9% active; AID 504832, 2011
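Luminescence readout; reporter = integrated firefly luciferase in P. falciparum. RBC culture at 2% hematocrit, 0.1% parasitemia final, 37 C/5% CO2; decreased signal taken as growth inhibition.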
Hits are given with their value; - = inactive; ? = inconclusive; . = not tested or not shown; ! = repeats disagree; [ ] = remark or other dose. Hits are enriched below; roughly 15% of the tested compounds scored in any of these assays. Unless noted, the call rests on the fitted dose curve; in most records, active means well fitted curve in the direction sought with a large enough effect; inconclusive means small, poorly fitted or top-dose-only effect, or another doubt; inactive means no such curve, though single readings can be large; an effect the other way counts as inactive or inconclusive.

SMILES	Sm TGR block	HCV inhibitor	SARS PLP yeast	HCMV antiviral	Pf growth 96h	Pf growth 48h
CCN(CC)CCN1C(=O)c2cccc3cc(N)cc(c23)C1=O	-	-	-	-98.6	?	?
O=S(=O)(c1ccc(NC(=S)NCc2cccnc2)cc1)N1CCCCC1	32µM	?	-	-	?	-
Cc1[nH]c2ccccc2c1SCCNC(=O)c1ccc(S(=O)(=O)N2CCCC2)cc1	-	?	-	-	13µM	?
Cc1cc(=O)c2c(=O)[nH][nH]c2[nH]1	.	.	.	-	.	.
CCOc1ccc(C(CC(=O)O)NC(=O)Cc2ccc(Cl)cc2)cc1 (configuration not stated)	-	-	-	-	3.29µM	-
CC(C)CN1CCN(Cc2c[nH]c3ccccc23)CC1CCO (configuration not stated)	-	-	-	-	9.3µM	-
C=CCn1c(=NC(=O)c2ccccc2[N+](=O)[O-])sc2cc(S(C)(=O)=O)ccc21	-	-	-	-	9.3µM	?
O=C(N/N=C/c1cccnc1)/C(=C\c1cccs1)NC(=O)c1ccccc1	-	-	-	-	?	-
CCOc1ccc(C2CC(=O)c3c([nH]c(C(=O)OC4CCC(C)CC4)c3C)C2)cc1 (configuration not stated)	-	.	.	-	.	.
Cc1cccc(C)c1OCC(=O)NCC1(N2CCOCC2)CCCCC1	-	.	.	-	.	.
COc1ccccc1/C=N/NC(=O)c1ccc(NC(=O)c2ccccc2Br)cc1	-	?	-	-66	-	-
Cc1cccn2c(CN(C)C3CCOC3)c(C(=O)N3CCCCC3)nc12 (configuration not stated)	.	-	-	-	?	-
Cc1cccc(Cc2c(C)nc3nc(SCc4ccccc4C)nn3c2C)c1	-	.	.	-	.	.
COc1ccc(-n2ncc3c(N4CCC(C)CC4)ncnc32)cc1	-	-	-	-	-	-
O=c1c2ccccc2c2ccccc2c(=O)n1Nc1ccccc1	.	.	.	-	.	.
COc1ccc(S(=O)(=O)NCC(c2ccco2)S(=O)(=O)c2cccs2)cc1OC (configuration not stated)	0.28µM	.	.	-	.	.
Cc1ccc(Oc2coc3cc(OCC(=O)NC4CCCCC4)ccc3c2=O)cc1	-	.	.	-	.	.
CCOc1ccccc1CN1CCC(CO)(CCOc2ccccc2)CC1	-	-	-	-	-	?
CCOC(=O)c1c(NC(C)=O)sc2c(O)cccc12	-[11.4 µM]	-	-	-	-	.
CCOC(=O)c1cc(-c2cccnc2)nn1-c1ccccc1C	-	-	-	-	-	?
O=C(O)COc1ccc2c3c(c(=O)oc2c1)CCCC3	.	-	-	-80	-	-
CN(C)c1ccc(C(CC(=O)O)NC(=O)c2ccc(Cl)cc2)cc1 (configuration not stated)	31.6µM	-	-	-	-[5.75 µM]	-
Cc1cccc(C(=O)NCc2ccco2)c1	44.7µM	-	-	-	-	-
O=C(CCS(=O)(=O)c1cc2c(cc1Cl)NC(=O)CO2)NCc1ccc(Cl)cc1	-	.	.	-	.	.
COc1cc(CNCC(C)C)cc(Br)c1OCC(=O)Nc1ccccc1	-	?	-	-	10µM	9.3µM
SMILES	Sm TGR block	HCV inhibitor	SARS PLP yeast	HCMV antiviral	Pf growth 96h	Pf growth 48h
CCc1cc(-c2nnn(CCC3COCCO3)c2CC)ccc1-c1cn(Cc2ccccc2)nn1 (configuration not stated)	.	.	.	-83	.	.
NC(=O)CC(NC(=O)Cc1cccc2ccccc12)c1ccc(NC2CC3CCC2C3)c([N+](=O)[O-])c1 (configuration not stated)	-	11µM	-	-	?	-
COc1cccc(CN(C)C(=O)c2cccc(S(=O)(=O)N3CCN(c4ccc(F)cc4)CC3)c2)c1OC	-	?	-	-80	?	10µM
CN1CCN(C(=O)C2=C[C@@H](c3csc4ccccc34)C[C@@H](OCCCCO)O2)CC1	45µM	-	-	-	-	-
C#CCOCCOCCOCCNc1nc(N2CCN(C(=O)[C@H](CCCCN)n3cc([C@@H](N)CO)nn3)CC2)nc(N2CCN(C(=O)[C@H](CCCCN)n3cc([C@@H](N)CC(C)C)nn3)CC2)n1	.	-	-	-	.	.
COC(=O)CCC(=O)NN1C(=O)c2ccccc2C1=O	-	-	-	-68	-	-
COc1cc(O)c(C(CCN2CCCC(C)C2)c2cc(OC)c(OC)c(OC)c2)c(OC)c1 (configuration not stated)	-	-	-	-	0.52µM	1.3µM
Cc1ccc(-n2nc3ccc(NC(=S)NC(=O)/C=C/c4ccco4)cc3n2)cc1	-	-	-	-68	1.9µM	-
COc1ccc(C2c3c(n(C)c4ccccc34)C(=O)N2CC(=O)Nc2ccc(Cl)cc2)cc1 (configuration not stated)	-	.	.	-	.	.
COc1ccc2nc(NC(=O)c3nc(SCc4cccc(C)c4)ncc3Cl)sc2c1	-	.	.	-	.	.
CCOC(=O)c1c(Nc2ccccc2)nnc(-c2ccccc2)c1-c1ccccc1	-	.	.	-	.	.
COc1ccc(NC(=O)NC2COc3ccccc3C2)cc1Cl (configuration not stated)	-	.	.	-	.	.
Cc1cc(C(=O)N2CCOCC2)c(C)o1	.	-	-	-98.8	-	-
CCc1cc(C(=O)c2ccc(OC)cc2)c(NC(=O)CN2CCCCC2)s1	-	-	-	-	3.7µM	3.7µM
COc1cc(OC)c(NC(=O)Cn2cnc3c(nc4n3CCCCC4)c2=O)cc1Cl	-	.	.	-	.	.
COc1ccc(Br)cc1CNC(=O)CCCc1cn(C)c2ccccc12	-	?	-	-	12µM	-
CCc1ccc(NC(=O)N2CCN(Cc3nc4ccc(C)cc4o3)CC2)cc1	-	.	.	-	.	.
Cc1ccc(C)c(OCCC(=O)Nc2cc(S(=O)(=O)N3CCCCC3)ccc2C)c1	.	?	-	-	.	.
O=c1[nH]c2ccccc2n1C1CCN(CCCC(c2ccc(F)cc2)c2ccc(F)cc2)CC1	-	2µM!	-	?	2.6µM	?
COC(=O)c1[nH]c2c(c1C)C(=O)CC(c1ccccc1)C2 (configuration not stated)	-	?	?	-69	-	?
CCOc1ccc(-c2nnc(-c3ccccc3)o2)cc1	-	-	-	-	2.1µM	-
COc1ccc(Nc2nc(N3CCCC3)c3ccccc3n2)cc1	-	10µM	-	-	-	3.3µM
CCOc1ccc(-c2nnc(-c3ccc(OC)cc3)o2)cc1	-	-	-	-	-	-
CCOC(=O)C1(CCc2ccccc2)CCN(Cc2cccc3c2OCO3)CC1	-	10µM	-	?	-	?
